Results on eight compounds are retold here after PubChem BioAssay (EPA / NIEHS).

Test [1] can be described thus: ATG_TCF_b_cat_CIS: Attagene CIS-FACTORIAL HepG2 Assay for human T-Cell-Factor with beta-catenin (TCF/b-cat) (AID 2282965; active means hit-call score of the fitted dose curve at least 0.9, where 1 is the maximum; inactive means score below 0.9). The settings on record: HepG2 TCF/beta-catenin cis-reporter transcription, actives raise or lower the signal. The gist of the method:
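Cells of the HepG2 line carry transiently transfected reporter units whose promoters respond to endogenous factors. Twenty-four hours post-dosing, reporter mRNA induction is measured by fluorescent RT-PCR and capillary electrophoresis, with DMSO as baseline.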

Test [2] can be described thus: ATG_TAL_CIS: Attagene CIS-FACTORIAL HepG2 Assay for human TAL Basal Promoter (AID 2282966; active means hit-call score of the fitted dose curve at least 0.9, where 1 is the maximum; inactive means score below 0.9;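 further: background control endpoint measuring basal TAL promoter reporter mRNA not a specific factor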). The settings on record: HepG2 Attagene cis-factorial TAL promoter reporter; actives raise or lower the signal. In short, it runs like this: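 Basal-promoter background-control endpoint from a multiplexed HepG2 reporter panel. Cells were exposed 24 h, then reporter mRNA was read by RT-PCR/CE fluorescence and fitted in both directions relative to DMSO.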

The nature of test [3]: ATG_TGFb_CIS: Attagene CIS-FACTORIAL HepG2 Assay for human Transforming Growth Factor (TGF) (AID 2282967; active means hit-call score of the fitted dose curve at least 0.9, where 1 is the maximum; inactive means score below 0.9). The note with it: HepG2 Attagene CIS TGFb reporter, mRNA transcription; actives raise or lower the signal. The gist of the method:
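Transcript-level reporter readout: HepG2 transfectants, 24 h exposure, RNA to cDNA, reporter-specific PCR, fluorescent primer extension, capillary sizing against ROX standards. Gain- or loss-of-signal relative to DMSO.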

Test [4] in a line: ATG_VDRE_CIS: Attagene CIS-FACTORIAL HepG2 Assay for human Vitamin D Receptor Element (VDRE) (AID 2282968; active means hit-call score of the fitted dose curve at least 0.9, where 1 is the maximum; inactive means score below 0.9). The note with it: HepG2 VDRE cis-reporter transcription, actives raise or lower the signal. The gist of the method: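 Compounds were applied for 24 h to HepG2 cells transfected with promoter-regulated reporter units. Total RNA was reverse-transcribed, and reporter amplicons were fluorescently labelled and sized by capillary electrophoresis.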

Test [5] addresses Nuclear receptor subfamily 1 group I member 3 (Homo sapiens) (UniProt Q14994). Put plainly: ATG_CAR_TRANS: Attagene TRANS-FACTORIAL HepG2 Assay for human Constitutive Androstane Receptor (CAR) (AID 2282969).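 Further: activators raise reporter mRNA above DMSO so AC50 marks induction.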 The settings on record: HepG2 Attagene TRANS-FACTORIAL CAR reporter. The gist of the method: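 Transiently transfected HepG2, multiplex TRANS reporters (CAR-Gal4 chimera driving GAL4-UAS reporter). 24 h dosing. Readout: reporter transcript by RT-PCR + capillary electrophoresis, fluorescence intensity; positive direction vs DMSO.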

For test [6], the target named is Estrogen receptor (Homo sapiens) (UniProt P03372). Put plainly: ATG_ERa_TRANS: Attagene TRANS-FACTORIAL HepG2 Assay for human Estrogen Receptor alpha (ERa) (AID 2282970). The settings on record: HepG2 Attagene TRANS ERa GAL4 reporter, mRNA. The gist of the method: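 Gal4-fusion ERa transactivation, measured as reporter transcript level in transiently transfected HepG2 cells. Exposure 24 h; RT-PCR plus capillary electrophoresis with fluorescence detection.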
Sequence of Estrogen receptor (Homo sapiens) (P03372 whole entry, looked up, the tested form may be a part): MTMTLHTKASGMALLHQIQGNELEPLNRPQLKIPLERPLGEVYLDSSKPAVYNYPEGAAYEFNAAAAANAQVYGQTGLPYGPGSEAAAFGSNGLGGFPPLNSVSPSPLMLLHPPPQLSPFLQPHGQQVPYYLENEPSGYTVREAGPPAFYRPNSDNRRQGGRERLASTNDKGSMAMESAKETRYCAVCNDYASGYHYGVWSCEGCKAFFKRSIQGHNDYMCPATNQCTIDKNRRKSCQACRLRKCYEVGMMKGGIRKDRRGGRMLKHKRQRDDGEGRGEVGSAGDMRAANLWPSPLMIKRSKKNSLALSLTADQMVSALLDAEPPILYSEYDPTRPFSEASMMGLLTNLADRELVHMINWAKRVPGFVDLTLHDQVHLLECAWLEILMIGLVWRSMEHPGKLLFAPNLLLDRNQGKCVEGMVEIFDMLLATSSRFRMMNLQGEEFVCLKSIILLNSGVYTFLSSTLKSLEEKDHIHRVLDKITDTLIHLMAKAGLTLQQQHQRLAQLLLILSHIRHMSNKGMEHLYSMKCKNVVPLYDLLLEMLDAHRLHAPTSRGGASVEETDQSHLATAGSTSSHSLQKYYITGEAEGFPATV

For test [7], the target named is X-box-binding protein 1 (Homo sapiens) (UniProt P17861). Nature of the test: ATG_Xbp1_CIS: Attagene CIS-FACTORIAL HepG2 Assay for human X-box Binding Protein 1 (XBP1) (AID 2282972; active means hit-call score of the fitted dose curve at least 0.9, where 1 is the maximum; inactive means score below 0.9). The settings on record: HepG2 XBP1 cis-element reporter, Attagene multiplex; actives raise or lower the signal. In short, it runs like this: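 Changes in reporter transcript abundance, read by RT-PCR and capillary electrophoresis, reflect endogenous transcription factor activity. Transfected HepG2 cells received compound for 24 hours; DMSO defined baseline for bidirectional analysis.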
Sequence of X-box-binding protein 1 (Homo sapiens) (P17861 whole entry, looked up): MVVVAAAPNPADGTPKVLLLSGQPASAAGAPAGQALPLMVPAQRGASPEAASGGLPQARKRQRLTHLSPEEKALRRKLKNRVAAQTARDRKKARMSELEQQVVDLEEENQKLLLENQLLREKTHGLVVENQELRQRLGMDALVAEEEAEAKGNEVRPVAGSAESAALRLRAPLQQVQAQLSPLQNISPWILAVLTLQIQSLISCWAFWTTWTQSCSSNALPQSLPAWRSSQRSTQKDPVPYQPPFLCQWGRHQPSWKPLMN

Test [8] has as its target Estrogen-related receptor gamma (Homo sapiens) (UniProt P62508). Nature of the test: ATG_ERRg_TRANS: Attagene TRANS-FACTORIAL HepG2 Assay for human Estrogen-Related Receptor gamma (ERRg) (AID 2282977).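 Further: hits increase reporter signal over DMSO so potencies reflect activators.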 The note with it: HepG2 Attagene TRANS reporter, ERRg transactivation. The gist of the method:
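Exogenous NR-Gal4 chimera activity measured as reporter transcript induction after 24 h in transiently transfected HepG2 cells. RNA reverse-transcribed, PCR-amplified, 6-FAM-labelled and resolved by capillary electrophoresis; increase over DMSO baseline.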

Test [9] addresses Glucocorticoid receptor (Homo sapiens) (UniProt P04150). Nature of the test: ATG_GR_TRANS: Attagene TRANS-FACTORIAL HepG2 Assay for human Glucocorticoid Receptor (GR) (AID 2282978).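 Further: activators score as hits since higher reporter transcript over DMSO is fitted.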 The settings on record: HepG2 Attagene TRANS GR reporter, mRNA transcription. In short, it runs like this:
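In this trans-factorial format, exogenous NR-GAL4 chimeric proteins in transfected HepG2 cells regulate GAL4-UAS reporter transcription. After 24 h treatment, reporter mRNA induction relative to DMSO is read by RT-PCR and capillary electrophoresis.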

The target of test [10] is Bile acid receptor (Homo sapiens) (UniProt Q96RI1). Put plainly: ATG_FXR_TRANS: Attagene TRANS-FACTORIAL HepG2 Assay for Farnesoid X Receptor (FXR) (AID 2282979).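 Further: hits raise reporter mRNA above DMSO so AC50 marks FXR activation.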 The settings on record: HepG2 Attagene TRANS FXR-GAL4 reporter transcription. The gist of the method: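 HepG2 cells were transiently transfected with GAL4-UAS reporters driven by chimeric NR-Gal4 proteins and dosed for 24 h. Reporter mRNA was quantified by RT-PCR, fluorescent labelling, HpaI digestion and capillary electrophoresis, with gain of signal scored versus DMSO.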
Sequence of Bile acid receptor (Homo sapiens) (Q96RI1 whole entry, looked up, the tested form may be a part): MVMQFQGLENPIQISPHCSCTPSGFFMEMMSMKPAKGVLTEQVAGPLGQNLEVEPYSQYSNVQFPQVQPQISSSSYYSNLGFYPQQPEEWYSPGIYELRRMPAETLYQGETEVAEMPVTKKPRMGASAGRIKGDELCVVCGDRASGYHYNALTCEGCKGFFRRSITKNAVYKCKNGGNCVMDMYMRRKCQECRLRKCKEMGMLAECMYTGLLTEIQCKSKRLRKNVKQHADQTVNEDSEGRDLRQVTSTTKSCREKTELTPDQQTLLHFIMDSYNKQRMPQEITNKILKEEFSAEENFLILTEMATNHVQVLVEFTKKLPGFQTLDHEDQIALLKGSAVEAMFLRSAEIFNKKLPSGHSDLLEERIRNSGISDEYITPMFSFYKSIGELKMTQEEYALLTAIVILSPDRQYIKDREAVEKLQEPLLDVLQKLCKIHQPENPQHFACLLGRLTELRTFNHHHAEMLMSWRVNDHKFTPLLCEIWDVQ

Test [11] concerns the target Oxysterols receptor LXR-alpha (Homo sapiens) (UniProt Q13133). Nature of the test: ATG_LXRa_TRANS: Attagene TRANS-FACTORIAL HepG2 Assay for human Liver X Receptor alpha (LXRa) (AID 2282980). The settings on record: HepG2 Attagene TRANS reporter, LXRa transactivation. In short, it runs like this:
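HepG2 cells transiently transfected with GAL4-UAS reporter units for chimeric NR-Gal4 proteins, exposed to chemicals for 24 h. Reporter mRNA quantified by RT-PCR and capillary electrophoresis; gain of signal fitted relative to DMSO.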

In test [12] the target is Oxysterols receptor LXR-beta (Homo sapiens) (UniProt P55055). Nature of the test: ATG_LXRb_TRANS: Attagene TRANS-FACTORIAL HepG2 Assay for human Liver X Receptor beta (LXRb) (AID 2282981). The note with it: HepG2 Attagene TRANS GAL4-LXRb reporter, mRNA. The gist of the method:
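Multiplexed reporter assay, HepG2, 24 h dosing. Fluorescence of labelled RT-PCR products after capillary electrophoresis gives transcript level; positive fitting direction relative to DMSO.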

Test [13] is described as follows: ATG_M_06_TRANS: Attagene TRANS-FACTORIAL HepG2 Assay for M06 Transcription Factor (Internal Marker) (AID 2282983). The note with it: HepG2 Attagene TRANS M06 internal marker reporter. In short, it runs like this: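 mRNA levels of a reporter transcript, quantified as FAM fluorescence on capillary electrophoresis, served as readout. HepG2 cells expressing exogenous GAL4-chimera reporter constructs were exposed for 24 h. Gain of signal over DMSO was evaluated.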

Test [14] deals with Nuclear receptor subfamily 4 group A member 2 (Homo sapiens) (UniProt P43354). Nature of the test: ATG_NURR1_TRANS: Attagene TRANS-FACTORIAL HepG2 Assay for human Nuclear Receptor Related Protein 1 (NURR1) (AID 2282985). The settings on record: HepG2 Attagene TRANS reporter, mRNA readout. The gist of the method: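 Endpoint: reporter mRNA increase relative to DMSO. HepG2 cells transfected with reporter units, treated 24 h; RNA processed by RT-PCR, labelling, HpaI digestion and capillary electrophoresis.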
Sequence of Nuclear receptor subfamily 4 group A member 2 (Homo sapiens) (P43354 whole entry, looked up): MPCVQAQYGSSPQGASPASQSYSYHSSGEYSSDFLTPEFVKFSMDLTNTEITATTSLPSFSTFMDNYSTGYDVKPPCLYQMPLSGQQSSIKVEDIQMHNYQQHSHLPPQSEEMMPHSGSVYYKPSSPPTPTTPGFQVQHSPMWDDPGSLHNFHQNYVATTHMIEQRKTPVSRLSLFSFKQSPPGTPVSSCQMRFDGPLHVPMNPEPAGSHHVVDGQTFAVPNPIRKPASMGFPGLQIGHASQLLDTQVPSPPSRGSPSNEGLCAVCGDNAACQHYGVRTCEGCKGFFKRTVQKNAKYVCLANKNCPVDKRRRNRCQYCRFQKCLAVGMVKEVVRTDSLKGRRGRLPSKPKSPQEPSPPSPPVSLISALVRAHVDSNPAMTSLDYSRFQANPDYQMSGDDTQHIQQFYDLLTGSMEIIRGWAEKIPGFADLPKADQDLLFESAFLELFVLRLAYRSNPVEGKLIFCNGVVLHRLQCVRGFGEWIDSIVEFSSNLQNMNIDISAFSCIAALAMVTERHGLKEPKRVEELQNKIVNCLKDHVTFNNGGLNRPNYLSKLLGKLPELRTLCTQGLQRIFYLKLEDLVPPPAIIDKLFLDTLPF

Test [15] deals with Transcriptional activator Myb (Homo sapiens) (UniProt P10242). Nature of the test: ATG_Myb_CIS: Attagene CIS-FACTORIAL HepG2 Assay for human Myeloblastosis (Myb) Proto-Oncogene Transcription Factor (AID 2282986; active means hit-call score of the fitted dose curve at least 0.9, where 1 is the maximum; inactive means score below 0.9). The note with it: HepG2 Attagene CIS-FACTORIAL Myb reporter transcription; actives raise or lower the signal. The gist of the method:
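Steps: transfect HepG2 with cis-regulated reporter units; dose with chemical for 24 h; isolate RNA, reverse-transcribe, PCR-amplify and FAM-label reporter sequences; digest with HpaI; resolve by capillary electrophoresis. Activity fitted in both directions relative to DMSO.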

The target in test [16] is Hepatocyte nuclear factor 4-alpha (Homo sapiens) (UniProt P41235). Put plainly: ATG_HNF4a_TRANS: Attagene TRANS-FACTORIAL HepG2 Assay for human Hepatocyte Nuclear Factor 4 alpha (HNF4a) (AID 2282982). The settings on record: HepG2 HNF4a transactivation reporter, mRNA readout. In short, it runs like this: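 Endpoint reflects transcriptional activation of a GAL4-UAS reporter by an HNF4a-GAL4 chimera in transfected HepG2 cells, 24 h post-dosing. Fluorescence from RT-PCR products separated by capillary electrophoresis; DMSO baseline.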

Test [17] in a line: ATG_GAL4_TRANS: Attagene TRANS-FACTORIAL HepG2 Assay for GAL4 (Internal Marker) (AID 2282976). The note with it: HepG2 Attagene TRANS GAL4 internal marker reporter. The gist of the method:
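Background-control readout: GAL4-UAS reporter transcript in transiently transfected HepG2 cells after 24 h compound exposure. Measured by RT-PCR, 6-FAM primer extension, HpaI digest and capillary electrophoresis; gain-of-signal fit versus DMSO.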

The nature of test [18]: ATG_M_32_TRANS: Attagene TRANS-FACTORIAL HepG2 Assay for M32 Transcription Factor (Internal Marker) (AID 2282984). The note with it: HepG2 Attagene TRANS M32 internal marker reporter. In short, it runs like this:
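Internal-marker readout from a multiplexed transcription reporter panel. HepG2 cells were transfected with GAL4-UAS reporter units, treated 24 hours, and reporter transcript levels determined by fluorescence after RT-PCR and capillary separation.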

Test [19] concerns the target Steroid hormone receptor ERR1 (Homo sapiens) (UniProt P11474). Put plainly: ATG_ERRa_TRANS: Attagene TRANS-FACTORIAL HepG2 Assay for human Estrogen-Related Receptor alpha (ERRa) (AID 2282971). The note with it: HepG2 Attagene TRANS reporter, ERRa transactivation. In short, it runs like this: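 HepG2 cells transiently transfected with GAL4-UAS reporter units and chimeric NR-Gal4 constructs; after 24 hour compound incubation, reporter mRNA quantified by RT-PCR, fluorescent labelling and capillary electrophoresis, gain of signal versus DMSO.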

The structures appear in SMILES notation. Records with an inconclusive call do not appear. Some compounds were tested as several samples or in several runs, with calls that do not always agree. Active and inactive are the calls of the source. How the source made its calls, unless noted: active means hit-call score of the fitted dose curve at least 0.9, where 1 is the maximum; inconclusive means response in the unintended direction; inactive means score below 0.9.

Sequence of Transcriptional activator Myb (Homo sapiens) (P10242 whole entry, looked up): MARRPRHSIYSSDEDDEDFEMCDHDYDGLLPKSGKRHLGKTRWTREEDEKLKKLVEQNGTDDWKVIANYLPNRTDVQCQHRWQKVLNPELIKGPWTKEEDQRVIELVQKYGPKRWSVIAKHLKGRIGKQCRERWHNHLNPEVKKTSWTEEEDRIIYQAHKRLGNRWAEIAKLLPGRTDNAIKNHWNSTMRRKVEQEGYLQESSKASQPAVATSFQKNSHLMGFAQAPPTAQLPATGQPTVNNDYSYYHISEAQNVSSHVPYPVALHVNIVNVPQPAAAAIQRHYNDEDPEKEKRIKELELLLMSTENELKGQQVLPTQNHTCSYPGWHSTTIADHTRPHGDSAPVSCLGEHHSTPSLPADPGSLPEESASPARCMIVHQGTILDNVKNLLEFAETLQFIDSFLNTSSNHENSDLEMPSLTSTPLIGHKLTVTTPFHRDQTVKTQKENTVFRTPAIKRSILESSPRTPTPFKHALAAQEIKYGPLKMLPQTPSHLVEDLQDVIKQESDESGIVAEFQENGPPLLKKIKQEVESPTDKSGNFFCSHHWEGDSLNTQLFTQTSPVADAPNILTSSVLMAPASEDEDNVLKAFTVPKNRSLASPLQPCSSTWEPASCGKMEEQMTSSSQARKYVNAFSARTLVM
Sequence of Glucocorticoid receptor (Homo sapiens) (P04150 whole entry, looked up, the tested form may be a part): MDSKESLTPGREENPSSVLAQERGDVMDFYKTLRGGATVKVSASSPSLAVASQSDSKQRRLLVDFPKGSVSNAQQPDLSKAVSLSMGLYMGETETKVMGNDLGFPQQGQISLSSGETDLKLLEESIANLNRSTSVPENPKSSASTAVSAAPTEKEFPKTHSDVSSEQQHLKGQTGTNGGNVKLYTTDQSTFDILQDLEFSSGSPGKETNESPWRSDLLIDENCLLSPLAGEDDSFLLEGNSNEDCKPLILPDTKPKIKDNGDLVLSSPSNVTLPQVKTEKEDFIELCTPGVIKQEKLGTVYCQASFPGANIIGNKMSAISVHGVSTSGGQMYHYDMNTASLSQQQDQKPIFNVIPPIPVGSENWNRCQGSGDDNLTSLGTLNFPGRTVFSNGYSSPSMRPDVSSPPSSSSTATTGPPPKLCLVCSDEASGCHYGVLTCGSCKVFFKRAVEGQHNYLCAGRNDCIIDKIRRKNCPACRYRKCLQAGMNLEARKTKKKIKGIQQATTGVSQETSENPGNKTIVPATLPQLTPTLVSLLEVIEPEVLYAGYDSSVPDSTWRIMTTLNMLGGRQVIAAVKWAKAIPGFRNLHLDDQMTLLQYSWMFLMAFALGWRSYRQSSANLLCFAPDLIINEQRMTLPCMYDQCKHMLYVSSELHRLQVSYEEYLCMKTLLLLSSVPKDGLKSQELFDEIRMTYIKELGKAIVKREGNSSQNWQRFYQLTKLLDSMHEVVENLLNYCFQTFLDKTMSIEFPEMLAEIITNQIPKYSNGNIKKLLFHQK
Sequence of Oxysterols receptor LXR-alpha (Homo sapiens) (Q13133 whole entry, looked up, the tested form may be a part): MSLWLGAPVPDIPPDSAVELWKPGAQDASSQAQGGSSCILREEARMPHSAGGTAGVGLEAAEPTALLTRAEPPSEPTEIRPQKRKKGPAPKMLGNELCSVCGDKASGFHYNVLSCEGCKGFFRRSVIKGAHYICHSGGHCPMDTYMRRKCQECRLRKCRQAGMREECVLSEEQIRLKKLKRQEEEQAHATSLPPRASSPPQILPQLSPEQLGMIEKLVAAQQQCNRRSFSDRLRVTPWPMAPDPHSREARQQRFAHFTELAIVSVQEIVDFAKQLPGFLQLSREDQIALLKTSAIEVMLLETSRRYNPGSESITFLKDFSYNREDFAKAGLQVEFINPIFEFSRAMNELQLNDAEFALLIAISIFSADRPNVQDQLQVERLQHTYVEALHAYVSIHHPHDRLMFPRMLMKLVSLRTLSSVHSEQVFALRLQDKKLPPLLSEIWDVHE
Sequence of Oxysterols receptor LXR-beta (Homo sapiens) (P55055 whole entry, looked up, the tested form may be a part): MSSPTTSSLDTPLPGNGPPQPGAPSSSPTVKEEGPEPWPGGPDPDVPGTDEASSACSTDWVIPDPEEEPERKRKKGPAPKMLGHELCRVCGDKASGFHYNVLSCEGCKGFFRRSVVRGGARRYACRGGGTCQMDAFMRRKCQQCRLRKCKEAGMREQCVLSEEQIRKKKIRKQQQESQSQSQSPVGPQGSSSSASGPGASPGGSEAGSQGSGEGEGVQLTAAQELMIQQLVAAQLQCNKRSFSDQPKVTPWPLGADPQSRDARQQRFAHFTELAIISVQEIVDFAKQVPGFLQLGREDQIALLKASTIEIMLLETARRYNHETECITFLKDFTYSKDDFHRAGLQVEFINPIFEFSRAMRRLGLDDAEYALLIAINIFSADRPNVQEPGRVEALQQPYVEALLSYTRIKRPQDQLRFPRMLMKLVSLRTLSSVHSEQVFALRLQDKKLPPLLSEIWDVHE
Sequence of Estrogen-related receptor gamma (Homo sapiens) (P62508 whole entry, looked up, the tested form may be a part): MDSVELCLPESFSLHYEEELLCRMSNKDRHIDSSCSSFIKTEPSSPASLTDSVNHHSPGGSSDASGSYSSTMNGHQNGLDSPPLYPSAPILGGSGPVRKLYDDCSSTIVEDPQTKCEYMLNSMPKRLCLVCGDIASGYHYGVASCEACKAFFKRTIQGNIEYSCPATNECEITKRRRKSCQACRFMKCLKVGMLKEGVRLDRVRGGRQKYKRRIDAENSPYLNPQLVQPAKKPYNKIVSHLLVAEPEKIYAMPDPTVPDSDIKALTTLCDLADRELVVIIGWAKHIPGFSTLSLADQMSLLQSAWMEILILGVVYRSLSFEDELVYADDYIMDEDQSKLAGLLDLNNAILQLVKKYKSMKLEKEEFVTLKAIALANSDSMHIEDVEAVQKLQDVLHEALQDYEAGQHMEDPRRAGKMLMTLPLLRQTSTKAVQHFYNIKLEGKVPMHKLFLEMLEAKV

As for `O=C(O)C(F)(OC(F)(F)C(F)(OC(F)(F)C(F)(OC(F)(F)C(F)(F)C(F)(F)F)C(F)(F)F)C(F)(F)F)C(F)(F)F` (configuration not stated), the call in [1], in test [2], in test [3], in test [4], in [5] and in test [6] was inactive. Further, the result in [7], in test [8], in [9], in test [10], in [11] and in test [12] was inactive. For the same compound, the result in test [13], in test [14] and in [15] was inactive.
Broadly, the AC50 is the concentration giving half of the maximal activity seen. Take `CNC(=S)NC`: the call in test [1], in test [2], in test [3], in test [4], in test [5] and in test [7] was inactive. Moreover, the call in test [10], in test [12], in [16], in test [13] and in [14] was inactive. In addition, the concentration at half-maximal activity (AC50) in [6] is 25.9 µM (active).
In the case of `CCC(=O)OCCc1ccccc1`, the call in [1], in test [2], in test [3], in test [4], in test [5] and in [6] was inactive. Further, the compound was classed as inactive in test [7], in test [17], in [10], in test [12] and in test [18].
On to `CC(Cc1ccc(O)c(O)c1)C(C)Cc1ccc(O)c(O)c1` (configuration not stated), for which the AC50 in test [1] is 18.7 µM (active); in [2], 6.72 µM (active); in test [4], 5.93 µM (active); in [6] it was 9.13 µM (active); in test [7], 14.4 µM (active); in test [14] it was 57.1 µM (active). Besides, the compound was called inactive in [3], in test [5], in test [17], in test [8], in test [10] and in test [11]. The compound was called inactive in [16], in test [13] and in [15].
`C=C(C)C(=O)OCC(F)(F)C(F)(F)C(F)(F)F`: the result in [1], in test [2], in test [3], in [4], in [6] and in test [19] was inactive. Further, the compound was classed as inactive in test [7], in test [17], in [8], in test [9], in test [10] and in [11]. The outcome in [12], in test [13], in test [18] and in test [14] was inactive. Also, the AC50 in test [6] is 30.7 µM (active).
Regarding `OCC(F)(F)C(F)(F)C(F)(F)C(F)(F)C(F)(F)C(F)(F)F`, the call in test [1], in [3], in [4], in [5], in [6] and in test [7] was inactive. Besides, the compound was called inactive in [17], in test [9], in test [10], in test [12], in test [14] and in test [15]. Besides, the AC50 in [2] is 239 µM (active).
`CCO[Si](CCC(F)(F)C(F)(F)C(F)(F)C(F)(F)C(F)(F)C(F)(F)F)(OCC)OCC`: the call in [1], in test [2], in test [3], in test [4], in test [6] and in test [19] was inactive. Besides, the compound was classed as inactive in test [7], in [17], in test [8], in [10], in [11] and in test [12]. Also, the compound was called inactive in test [16], in test [13], in [14] and in test [15].
Take `O=C(C=Cc1ccccc1)OCC=Cc1ccccc1`: the result in test [1], in test [2], in test [3], in test [4], in test [5] and in [7] was inactive. For the same compound, the result in test [17], in [12], in test [16], in test [13], in [18] and in [15] was inactive. Besides, in [6], the AC50 is 18 µM (active).
